This is part of a sample that, as a whole, favours compounds with a hit. Of some 83,000 tested, about 20% had one in any assay.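 96-well plates, one dose, 48 hours. Percent growth reported; active if below 10.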 Calls of active or inactive are those of the source.
What follows are molecules tested on ACHN renal (assay: NCI-60 one-dose screen, 48 h (100 = growth as untreated, 0 = no growth, -100 = all killed)). Settings: 10 µM unless noted.
Experimental: Growth inhibition of the ACHN human tumor cell line is measured as a screen for anti-cancer activity. Cells are grown in 96 well plates and exposed to the test compound for 48 hours. Compounds are tested at a single concentration, which is 10^-5 M for most compounds. The reported endpoint is percent growth (GI% or GIPRCNT), where numbers from 0 - 100% represent growth inhibition, and numbers from -100% - 0 represent cell death. For example, a value of 40 represents 60% growth inhibition. A value of 0 means no net growth occurred over the course of the experiment. A value of -40 indicates 40% of cells at the beginning of the experiment died by the end of the experiment. A value of -100 means all cells are dead at the end of the experiment.
NCI-60 Human Tumor Cell Lines Screen was performed using the standard one-dose NCI protocol, which is described in more detail at https://dtp.cancer.gov/discovery_development/nci-60/default.htm.
Compounds with GIPRCNT values below 10 were considered active. Activity score was based on GIPRCNT using the following formula: […]
Score is 0 for GIPRCNT values of 100 or above, 50 for GIPRCNT values of 0, and 100 for GIPRCNT values of -100.

SMILES	growth
COC(=O)C(N)CC(C)C (stereo not given)	97.4% (inactive)
O=C(N/N=C\c1ccc(Cl)cc1)C(=O)N/N=C\c1ccc(Cl)cc1	96.8% (inactive)
O=C(Nc1ccc(-n2cc(-c3ccncc3)c(-c3ccc(Cl)c(O)c3)n2)cc1)c1cc(C(F)(F)F)cc(C(F)(F)F)c1	54.3% (inactive)
CCCNC(=O)Oc1ccc(/C(=C(/C)Cc2ccc(OC)cc2)c2ccc(OCCN3CCCC3)cc2)cc1	78.6% (inactive)
C/C(=N\Nc1cccc(Cl)n1)c1ccccn1	6.24% (active)
COc1cc2cc3cc4cc(OC)c(OC)cc4c(C)[n+]3cc2cc1OC (tested in a mixture with another compound)	95.2% (inactive)
O=C(NCCCl)Nc1nccnc1OCc1ccc(F)cc1	105% (inactive)
COC(=O)c1ccc2[nH]c(O)c(C(=Nc3ccc(N(C)C(=O)CN4CCN(C)CC4)cc3)c3ccc(CCO)cc3)c2c1	74.1% (inactive)
CC(=O)Nc1nc(C)c(C(=O)NNS(=O)(=O)c2ccccc2)s1	115% (inactive)
CCOc1ccc2nc3ccc(Cl)cc3nc2c1	94.6% (inactive)
Nc1nc2c(c3ncncc13)C(c1cccc(C(F)(F)F)c1)Cc1ncncc1-2 (stereo not given)	45% (inactive)
COc1ccc(C(=O)c2no[n+]([O-])c2C(=O)c2ccc(OC)cc2)cc1	-47% (active)
O=C1C(Cl)=C(SC2=NCCN2)C(=O)c2ccccc21	83.5% (inactive)
O=C1C(=O)c2ccccc2C(O)=C1CCCc1ccc(Oc2ccccc2)cc1	59.4% (inactive)
CCN(CCO)CCNc1ccc(C)c2sc3cc(OC)ccc3c(=O)c12	36.8% (inactive)
O=C(/C=C/c1ccc(Br)cc1)c1ccccc1	100% (inactive)
N=C(N)N=Nc1ccc(NN=C(N)N)c2ccccc12	105% (inactive)
CCOC(=O)CNS(=O)(=O)CC(=O)c1ccccc1	99.5% (inactive)
COCC(=O)NNc1[nH]c(-c2ccc(OC)cc2)cc1C#N	110% (inactive)
Oc1ccc2ccccc2c1/C=N\Nc1ccccn1	6.56% (active)

SMILES	growth
COC(=O)c1cc(Nc2ccc(O)c3c2C(=O)c2c([N+](=O)[O-])ccc(O)c2C3=O)cc(C(=O)OC)c1	90.5% (inactive)
CCCCCCCCCCN1CC2CCCCC2C1 (stereo not given)	80.1% (inactive)
Cc1ccc(S(=O)(=O)NC(CCC(=O)Nc2ccccc2)C(=O)Nc2ccccc2)cc1 (stereo not given)	-50.7% (active)
COc1cc(-c2nc(/C=C3/C(=O)Nc4ccccc43)c3ccccn23)cc(OC)c1OC	58.6% (inactive)
CCn1cnc(C[C@H](NC(=O)[C@@H](NC(=O)Nc2cc(C(F)(F)F)cc(C(F)(F)F)c2)C(C)(C)C)C(=O)OC)c1	-95.8% [100 µM] (active)
COC(=O)/C(Br)=C/c1c[nH]c2ccc(Br)cc12	86.7% (inactive)
CCCCCN1CCN(C(CC(=O)c2ccccc2)C(=O)c2ccccc2)CC1 (stereo not given)	106% (inactive)
COc1ccc(/C=C2\SC(=O)N(Cc3cc(=O)oc4ccc(OC)cc34)C2=O)cc1	92.7% (inactive)
COc1ccc2c(c1)cn1c3ccc(O)cc3[nH]c(=O)c21	14.8% (inactive)
O=C(Oc1ccccc1)c1ccccc1Cl	102% (inactive)
O=C(/C=C1\C(=O)N(Cc2ccc([N+](=O)[O-])cc2)c2ccccc21)c1ccc(OCCN2CCCC2)cc1	45.7% (inactive)
CC[C@H](Nc1ncnc2nc[nH]c12)c1nc2cccc(NCc3ccc(C(=O)NO)o3)c2c(=O)n1-c1ccccc1	97.3% (inactive)
COC(=O)C(C(=O)OC)C(Br)C(Br)C(Br)c1ccccc1 (stereo not given)	17.9% (inactive)
CCc1c(C)c2ccc(OCC(=O)N=Nc3c(O)[nH]c4ccccc34)c(C)c2oc1=O	82.2% (inactive)
COc1ccc(NC(=O)/C=C(C)/C=C/C=C(C)/C=C/C2=C(C)CCCC2(C)C)cc1	54% (inactive)
O=C(/C=C1\C(=O)N(Cc2ccccc2)c2ccccc21)c1ccc(OCCN2CCCCC2)cc1	-25.4% (active)
Cc1ncc(C(=O)Nc2ccc(CN3CCN(C)CC3)c(C(F)(F)F)c2)cc1C#Cc1c(N)ncc2ccc(F)cc12	-15.8% (active)
O=C(Nc1cccc(Cn2c(=O)[nH]c3ccc(Oc4ncccn4)cc3c2=O)c1)c1ccc(Cl)cc1	40.3% (inactive)
Cc1nnc(/N=C2\NC(=O)/C(=C/C=C/c3ccccc3)S2)s1	50.8% (inactive)
COc1cc2c(c(OC)c1OC)C(=O)CC(c1cccc(C(=O)Nc3cccc(Br)c3)c1)O2 (stereo not given)	89.1% (inactive)

Source: PubChem BioAssay (NCI)
